# High-throughput results: PubChem BioAssay, several laboratories
# DAGLB inh = blocks human DAGLB lipase activity; Q8NCG7; HEK293T DAGLB membrane lysate, EnzChek fluorogenic substrate; inhibition, % at 5.17 µM; 0.059% of 340,000 active; AID 504411; in the data active = inhibition above about 34%
# MsrA act = activates bovine MsrA enzyme; purified bovine MsrA, absorbance read-out; activation, % at 10.6 µM; 0.3% of 360,000 active; AID 602163; in the data active = activation above about 7.5%
# MsrA inhibitor = bovine MsrA inhibition; purified bovine MsrA, absorbance read-out; 0.75% of 360,000 active; AID 651718; inhibition, % at 15.5 µM; in the data active = inhibition above about 4.5%
# rCAG binder = molecules binding r(CAG) RNA repeats | r(CAG) RNA repeat, TO-PRO-1 dye displacement fluorescence | AID 651821 | inhibition, % at 3 µM | 1.3% of 370,000 active;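 active = inhibition above the plate cutoff, the mean of all test compounds on that plate plus 3 SD, cut at about 35% in these data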;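 note: higher means more dye released from RNA so lower well fluorescence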
# Pemphigus Ab inh = human desmoglein-3 autoantibody binding inhibition | DSG3-coupled beads, scFv-anti-DSG3-GFP binding, flow cytometry; active compounds read low | binding (percent of control), % at 10 µM | 0.48% of 310,000 active | AID 588358;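 active = binding more than 3 SD below its plate's average and above zero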;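 note: hits lower antibody fragment binding to DSG3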
# Target sequence (P32926 whole entry, looked up, the tested form may be a part): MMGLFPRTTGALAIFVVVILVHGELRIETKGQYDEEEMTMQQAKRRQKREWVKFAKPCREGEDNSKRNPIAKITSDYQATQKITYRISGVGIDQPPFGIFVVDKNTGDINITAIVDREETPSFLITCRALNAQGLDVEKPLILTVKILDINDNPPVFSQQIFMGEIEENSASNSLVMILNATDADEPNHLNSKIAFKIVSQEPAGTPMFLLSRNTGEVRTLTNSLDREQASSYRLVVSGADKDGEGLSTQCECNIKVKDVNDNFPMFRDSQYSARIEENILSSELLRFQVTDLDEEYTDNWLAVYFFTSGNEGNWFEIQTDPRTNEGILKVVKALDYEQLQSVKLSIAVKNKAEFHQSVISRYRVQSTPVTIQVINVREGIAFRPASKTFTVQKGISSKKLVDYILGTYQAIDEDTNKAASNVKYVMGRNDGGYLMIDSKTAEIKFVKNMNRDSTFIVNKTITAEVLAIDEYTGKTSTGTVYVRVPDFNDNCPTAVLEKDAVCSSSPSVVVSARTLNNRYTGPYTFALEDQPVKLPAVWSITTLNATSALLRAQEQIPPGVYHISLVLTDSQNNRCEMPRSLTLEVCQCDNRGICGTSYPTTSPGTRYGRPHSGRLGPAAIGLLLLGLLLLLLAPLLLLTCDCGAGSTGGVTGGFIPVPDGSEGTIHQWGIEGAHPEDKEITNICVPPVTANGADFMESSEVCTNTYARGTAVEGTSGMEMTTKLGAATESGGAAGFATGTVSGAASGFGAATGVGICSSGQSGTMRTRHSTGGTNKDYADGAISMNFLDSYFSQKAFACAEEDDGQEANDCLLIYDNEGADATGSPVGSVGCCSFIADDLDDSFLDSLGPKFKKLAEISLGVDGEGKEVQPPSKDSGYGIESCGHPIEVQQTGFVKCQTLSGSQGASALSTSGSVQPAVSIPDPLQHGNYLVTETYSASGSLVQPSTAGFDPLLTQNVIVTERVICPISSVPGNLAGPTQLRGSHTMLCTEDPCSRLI
# NadD block = NadD (S. aureus) enzyme inhibition; purified NadD enzyme, colorimetric absorbance read-out; inhibition, % at 20 µM; 0.78% of 360,000 active; AID 602399; in the data active = inhibition above about 26%
# NadD conf = NadD (S. aureus) inhibition, single concentration confirmation. shares compounds with NadD block. purified S. aureus NadD, colorimetric enzyme assay. inhibition, % at 20 µM. 13% of 2,000 active; in the data active = inhibition mostly above about 42%, no sharp cut-off; inactive = mostly below about 42%
# Numbers stand for hits; n = inactive; x = no result shown; ! = not active in a repeat. A selection: hits, their analogues and other compounds. The true share with any hit is near 3.2%.
SMILES,DAGLB inh,MsrA act,MsrA inhibitor,rCAG binder,Pemphigus Ab inh,NadD block,NadD conf
O=C(CN(Cc1ccccc1)S(=O)(=O)c1ccccc1)N/N=C/c1ccccc1C(=O)O,n,n,n,n,n,n,x
COc1ccc(NC(=O)c2ccc(-n3c(C)ccc3C)cc2)c(OC)c1,n,n,n,n,n,n,x
Cn1c2ccccc2c(=O)c2c(=O)n(Cc3cccc4ccccc34)cnc21,x,x,x,n,x,x,x
COc1ccccc1N(C)S(=O)(=O)c1ccc(Cl)c(C(=O)NNC(=O)c2ccccc2O)c1,n,n,n,n,n,n,x
COCCN(CCOC)Cc1cc(=O)oc2ccc3ccccc3c12,x,n,n,n,x,n,x
Cc1ccc2nc(-c3ccccc3)c(Cc3ccccc3C(F)(F)F)n2c1,x,n,n,n,x,n,x
O=C(O)c1ccc(Nc2nc(-c3ccc([N+](=O)[O-])cc3)nc3ccccc23)cc1,n,n,n,n,n,n,x
CCc1cc2c(cc3c(=O)n(CC(=O)NCCCN4CCCCCC4)nc(CC)n32)s1,n,n,n,n,n,31,n
O=C(c1ccc(Cl)c(S(=O)(=O)Nc2ccccc2C(=O)N2CCc3ccccc3C2)c1)N1CCc2ccccc2C1,n,n,n,n,n,47,n
CCc1nc(Nc2cccc(O)c2)c2oc3ccccc3c2n1,n,n,x,x,n,n,x
CCCCCCOc1ccc(N2C(=O)CC(S/C(N)=N/N=C(\C)c3cccs3)C2=O)cc1 (stereo not drawn),n,n,n,n,n,n,x
COc1ccc(CNC(=O)C2=CC(c3ccc(OC)cc3)=NS(=O)(=O)N2C)cc1,n,n,n,n,n,n,x
O=S(=O)(Nc1ccc(-c2csc(-c3ccccc3)n2)cc1)c1ccccc1,n,n,n,n,n,n,x
O=C(c1ccc2snnc2c1)N1CCCCC1,n,n,n,n,n,52,n
C[C@H]1[C@H](c2ccccc2)Oc2cccc(N3CCCC3)c2S(=O)(=O)N1Cc1cccc(F)c1,x,x,n,n,x,x,x
CCn1c(SCC(=O)Nc2cccc(NC(C)=O)c2)nnc1-c1ccco1,n,n,n,n,n,n,x
CCOC(=O)c1cc2c(=O)n3cccc(C)c3nc2n(Cc2ccco2)c1=NC(=O)c1ccccc1,n,n,n,n,n,32,n
NNC(=O)c1oc2nc(-c3cccs3)cc(-c3ccco3)c2c1N,n,n,n,n,n,36,n
CCSc1nc(N2CCCCC2)c2c(c1C#N)CCCC2,n,n,n,n,n,n,x
N=c1scc(-c2ccccc2)n1/N=C/c1ccco1,n,x,n,n,n,38,n
Nc1ccc2nc(CCCCCCc3nc4ccc(N)cc4[nH]3)[nH]c2c1,n,n,n,n,65,50,n
Cc1ccc(-c2cc(-c3ccc(F)cc3)c(C#N)c(N)n2)o1,n,n,n,n,n,65,n
COc1cc(/C=C2/N=C(c3ccccc3)OC2=O)c(F)cc1OCc1ccccc1,n,n,n,40,n,39,n
COc1ccccc1-c1cc2nc(-c3ccccc3)cc(N3CCN(C(=O)c4ccco4)CC3)n2n1,n,n,n,n,x,41,n
C[C@H]1CN([C@@H](C)CO)C(=O)CCCn2cc(nn2)CO[C@@H]1CN(C)C(=O)Nc1ccccc1F,n,n,n,n,x,n,x
SMILES,DAGLB inh,MsrA act,MsrA inhibitor,rCAG binder,Pemphigus Ab inh,NadD block,NadD conf
Cc1ccc(C(=O)Nc2nc(-c3ccccn3)cs2)cc1S(=O)(=O)N1CCOCC1,n,n,n,n,n,31,n
N#Cc1ccc(CSc2nnc(NC(=O)c3ccc4ncsc4c3)s2)cc1,n,n,n,n,n,n,x
Cc1cccc(NC(=O)c2nc[nH]c2C(=O)NCCCCNC(=O)c2[nH]cnc2C(=O)Nc2cccc(C)c2)c1,n,n,n,n,n,37,n
Cc1cccc(NC(=O)c2nc[nH]c2C(=O)NCCCCCCNC(=O)c2[nH]cnc2C(=O)Nc2cccc(C)c2)c1,n,n,n,n,n,37,n
Cn1c2ccccc2c(=O)c2ccc(C#Cc3ccc(N)cc3)cc21,n,n,n,n,n,51,n
Cc1ccc2nc(N3CCN(c4ccccc4)CC3)c(C=O)c(=O)n2c1,n,n,n,n,n,n,x
Cc1cc(F)ccc1S(=O)(=O)Nc1ccccc1C(=O)Nc1ccccc1-c1nc2ccccc2[nH]1,n,n,x,x,n,33,n
CCOc1c(Cl)cc(CNc2ccc(N3CCCC3)cc2)cc1OC,n,n,n,n,x,33,n
COc1cccc2c(=O)c3cccc(N)c3[nH]c12,n,n,n,n,n,39,n
COc1ccc([N+](=O)[O-])cc1NC(=O)CC1SC(=Nc2cccc(C)c2C)N(/N=C/c2cccc(OC)c2OC)C1=O (stereo not drawn),n,n,n,n,n,35!,n
O=C(Cc1cccc(NC(=O)C2CCCN(C(=O)C3CCCC3)C2)c1)Nc1ccc(C(=O)N2CCOCC2)cc1 (stereo not drawn),n,n,n,n,n,n,x
COc1ccc2nc(-n3c(C)ccc3C)sc2c1,n,n,n,n,n,n,x
COc1ccc(C(=O)NCc2nnc(SCC(=O)Nc3nnc(C)s3)o2)cc1,n,n,n,n,n,n,x
COc1ccc(Cc2noc(CN(C)CCN3CCc4ccccc4C3)n2)cc1OC,n,n,n,n,n,n,x
CCc1nc2ccc(C(=O)Nc3cccc(NS(C)(=O)=O)c3)cn2c1N(CC)CCOC,x,n,n,n,x,n,x
O=C1C=C(c2ccccc2Oc2ccccc2)C[C@@H](c2ccc3c(c2)OCO3)C1,n,n,n,n,n,n,x
NNC(=O)c1oc2nc(-c3ccccc3)cc(-c3ccccc3)c2c1N,n,n,n,n,n,31,n
C/C(=N\Nc1ccc(Cl)c(C(=O)O)c1)c1ccc2c(c1)OCO2,n,n,n,n,n,n,x
O=C(NC(=S)Nc1cc(-c2nc3ccccc3[nH]2)ccc1Cl)c1ccc2c(c1)OCO2,n,n,n,n,n,30,47
CCOc1ccc(CCN2C(=O)C(=O)N([C@@H](Cc3ccc(O)cc3)CN3CCC[C@@H]3CN3C(=O)C(=O)NC[C@@H]3Cc3ccccc3)C[C@@H]2Cc2ccccc2)cc1,n,n,n,n,n,29,n
CCc1cc2c(SCC(=O)N3CCN(C(=O)c4cccs4)CC3)ncnc2s1,n,n,n,n,n,n,x
